About 83,000 compounds went through this panel and 20% of them were active in at least one assay; those are over-represented in the sample as a whole.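 In brief: 96-well plates, 48 h treatment, single concentration, percent growth endpoint.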 Calls of active or inactive are those of the source. How the source made its calls: active means growth percent below 10; inactive means the rest.
Assays:
Assay in all cases: NCI-60 one-dose screen, 48 h (100 = growth as untreated, 0 = no growth, -100 = all killed)
Details in all cases: 10 µM unless noted
[1] = test system: DU-145 prostate
[2] = test system: K-562 leukemia
[3] = test system: MALME-3M melanoma
[4] = test system: MDA-MB-231 breast
[5] = test system: RXF 393 renal
[6] = test system: SF-268 CNS
[7] = test system: SF-295 CNS
[8] = test system: SF-539 CNS
[9] = test system: M14 melanoma
[10] = test system: HCT-15 colon
[11] = test system: HT29 colon
[12] = test system: SNB-75 CNS
[13] = test system: SNB-19 CNS
[14] = test system: U251 CNS
[15] = test system: PC-3 prostate
[16] = test system: SK-MEL-5 melanoma
[17] = test system: UACC-62 melanoma
[18] = test system: LOX IMVI melanoma
[19] = test system: SK-MEL-28 melanoma
[20] = test system: UACC-257 melanoma

Measured: growth

Cc1c2oc3c(C)ccc(C(=O)OC(C)C4NC(=O)C(C(C)C)N(C)C(=O)CN(C)C(=O)C5CCCN5C(=O)C(C(C)C)NC4=O)c3nc-2c(C(=O)OC(C)C2NC(=O)C(C(C)C)N(C)C(=O)CN(C)C(=O)C3CCCN3C(=O)C(C(C)C)NC2=O)c(N)c1=O (stereo not drawn)
inactive: [1] 11.4% | [14] 14.8% | [15] 10.4%
active: [2] 5.53% | [3] -37.6% | [4] 3.61% | [5] -78.5% | [6] -5.9% | [7] -9.17% | [8] -11.4% | [9] -55.7% | [10] 7.36% | [11] -29.2% | [12] -73.8% | [13] 3.31% | [16] -92% | [17] -71% | [18] 4.35% | [19] -20.8%

CCCCCN(CCCCC)CCCNc1c2c(nc3ccc(Cl)cc13)CCCC2
active: [11] 1.62%
inactive: [1] 66.6% | [2] 14.2% | [3] 35.5% | [4] 18.5% | [5] 57.1% | [6] 76.1% | [7] 37.8% | [8] 47% | [20] 13.2% | [10] 32.5% | [12] 47.9% | [13] 60.8% | [14] 35% | [15] 41.7% | [16] 23.4% | [17] 51% | [18] 14% | [19] 71.2%

O=c1[nH]c(SCc2ccccc2)nc2nc(Nc3ccc(NC(=S)Nc4ccccc4)cc3)nc(-c3ccc(O)cc3O)c12
inactive: [1] 112% | [2] 90.6% | [3] 75% | [4] 98% | [5] 66.2% | [6] 92.6% | [7] 101% | [8] 91.8% | [20] 109% | [10] 108% | [11] 115% | [12] 84.6% | [13] 86.9% | [14] 85.3% | [15] 82.6% | [17] 87.9% | [18] 98% | [19] 94.3%

CCOC1Oc2ccccc2C(=O)/C1=N/c1nccs1 (stereo not drawn)
inactive: [1] 101% | [2] 84.9% | [3] 51.9% | [4] 78.1% | [5] 102% | [6] 76.9% | [7] 93.5% | [8] 93.9% | [20] 112% | [10] 80% | [11] 105% | [12] 75.1% | [13] 91.7% | [14] 82% | [15] 67.8% | [16] 101% | [17] 78.7% | [18] 85.2% | [19] 99.9%

CCOC(=O)c1cc2oc(/C=C/c3cc(=O)c4cc(Cl)ccc4o3)cc2[nH]1
active: [3] -14.5%
inactive: [1] 65.4% | [2] 88.9% | [4] 78.9% | [5] 58% | [6] 73% | [7] 109% | [8] 70% | [20] 101% | [10] 105% | [11] 96.6% | [12] 73% | [13] 92.1% | [14] 92.5% | [15] 85.2% | [16] 68.2% | [17] 75.8% | [18] 101% | [19] 91.4%

c1ccc2c(-c3nc4ccccc4[nH]3)cccc2c1
active: [9] 3.75%
inactive: [1] 33.6% | [2] 14.5% | [3] 38.1% | [4] 41.4% | [5] 31% | [6] 61.4% | [7] 61.4% | [8] 37.1% | [20] 35.7% | [10] 27.1% | [12] 27.8% | [13] 52.5% | [14] 12.5% | [15] 54.1% | [16] 20.1% | [17] 32.2% | [18] 34.6% | [19] 51.5%

Cc1[nH]ccc2cc3nc4ccccc4c3cc12
inactive: [1] 34.4% | [2] 12.1% | [3] 29.8% | [4] 26.3% | [5] 17.5% | [6] 40% | [7] 20.1% | [8] 34% | [20] 39.9% | [9] 38% | [10] 20.3% | [12] 40% | [13] 44.9% | [14] 26.4% | [15] 33.4% | [16] 37.8% | [17] 62% | [19] 54.5%

COc1cc(/C=C/c2cc(/C=C/c3ccc(O)c(OC)c3)n(C(=O)c3ccc(Cl)cc3)n2)ccc1O
active: [2] 2.24% | [9] -1.11% | [12] -2.93% | [15] 4.59% | [16] -32.4%
inactive: [1] 19.9% | [3] 44.6% | [4] 31.8% | [5] 15.3% | [6] 27% | [7] 48% | [8] 10.1% | [20] 63.2% | [10] 14.1% | [13] 45.6% | [14] 16.8% | [17] 22.5% | [18] 13.9% | [19] 19.5%

CC(=O)OC1Oc2cc(C)c(C)cc2-c2oc(=O)c(-c3ccccc3)cc21 (stereo not drawn)
inactive: [1] 15% | [4] 43.7% | [6] 36.8% | [20] 74.5% | [13] 26.9% | [14] 13.2% | [16] 16.7% | [17] 14.2% | [18] 41.9% | [19] 49%
active: [2] -0.66% | [3] -4.37% | [5] -35.3% | [7] -39.9% | [8] -37.1% | [10] 6.95% | [11] -23.7% | [12] -1.15% | [15] -11.4%

O=Cc1ccccc1C(=O)O
inactive: [1] 103% | [2] 90.5% | [3] 103% | [4] 109% | [5] 125% | [6] 96.3% | [7] 96.9% | [8] 94.8% | [9] 101% | [10] 103% | [11] 100% | [12] 99.4% | [13] 107% | [14] 96.9% | [15] 96.1% | [16] 101% | [17] 100% | [18] 101% | [19] 106%

CC1(C)CC2(C)CC(=O)C1C(C(=O)O)C2C(=O)O (stereo not drawn)
inactive: [1] 120% | [2] 104% | [3] 110% | [4] 107% | [5] 103% | [6] 105% | [7] 105% | [8] 108% | [20] 107% | [9] 119% | [10] 110% | [12] 96.4% | [13] 113% | [14] 101% | [15] 108% | [16] 102% | [17] 102% | [18] 101% | [19] 117%

O=C1c2cc3c(cc2-c2c1c1ccc(Cl)cc1c(=O)n2CCCNCCO)OCO3
active: [1] -93.7% | [2] -78.3% | [3] -84.8% | [4] -79.5% | [5] -78.6% | [6] -76.7% | [7] -86.9% | [8] -84.6% | [20] -59% | [9] -83.3% | [10] -78.3% | [12] -88.8% | [13] -62.8% | [14] -94.6% | [15] -85.5% | [17] -70.7% | [18] -89.2% | [19] -74%

Cn1ccnc1C(=O)/C=C/c1ccc(C(=O)Nc2nc3ccccc3[nH]2)cc1
inactive: [3] 72.7% | [4] 19.3% | [6] 40.2% | [7] 64.9% | [9] 71.1% | [10] 24.3% | [13] 41.1% | [15] 38.1% | [16] 83.1% | [17] 74.7% | [18] 11.5% | [19] 89.7%
active: [1] -13.7% | [2] 2.24% | [5] 2.67% | [8] 9.47% | [11] 8.78% | [12] -17%

COC(=O)N/N=C/c1coc2ccc(Cl)cc2c1=O
inactive: [1] 106% | [2] 86.9% | [3] 75.7% | [4] 71.3% | [5] 66.6% | [6] 85.5% | [7] 93.6% | [8] 99.8% | [20] 111% | [10] 97% | [11] 95.4% | [12] 80.5% | [13] 98.4% | [14] 96.7% | [15] 74% | [16] 106% | [17] 93.9% | [18] 86.7% | [19] 100%

Nc1nc2c(c(=O)[nH]1)C1(C(=O)Nc3ccccc31)c1c(nc(N)[nH]c1=O)N2
inactive: [1] 108% | [2] 115% | [3] 99.9% | [4] 98.7% | [5] 96.6% | [6] 104% | [7] 101% | [8] 106% | [20] 110% | [9] 99.3% | [10] 105% | [12] 91.5% | [13] 104% | [14] 107% | [15] 103% | [17] 103% | [18] 98.2% | [19] 112%

CC(NC(N)=S)c1ccccc1 (stereo not drawn)
inactive: [1] 115% | [2] 94.6% | [3] 105% | [4] 91.9% | [5] 98% | [6] 106% | [7] 101% | [8] 96.1% | [9] 104% | [10] 104% | [11] 110% | [12] 95.1% | [13] 102% | [14] 105% | [15] 108% | [17] 101% | [18] 85% | [19] 110%

Source: PubChem BioAssay (NCI)
